This is an account of results in PubChem BioAssay (NCATS).

Inconclusive results are not listed. The source made the active and inactive calls. Calls follow the shape of the dose curve; as a rule, active = well fitted curve in the direction sought with a large enough effect; inconclusive = small, poorly fitted or top-dose-only effect, or another doubt; inactive = no such curve, though single readings can be large; an effect the other way counts as inactive or inconclusive.

Assay [1] in a line: Quantitative High-Throughput drug screen in 47 multiple myeloma cell lines against the NCATS MIPE library collection: Karpas620_DSMZ cell viability assay (AID 1918959). Also: nearly all actives have a fitted effect of over 30% in size. Summed up:
(§1)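 Viability readout: CellTiter-Glo luminescence following 5 min room-temperature incubation with reagent. Prior exposure: 48 h, 37C, humidified 5% CO2, 500 cells per well.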

Assay [2] is described as follows: Quantitative High-Throughput drug screen in 47 multiple myeloma cell lines against the NCATS MIPE library collection: KMM1_JCRB cell viability assay (AID 1918960). Also: nearly all actives have a fitted effect of over 30% in size. Summed up:
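ATP readout (CellTiter-Glo), 48 h drug incubation, 37 °C/5% CO2, 500 cells per well; normalisation to DMSO (100%) and media-only (0%) controls.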

Assay [3] is described as follows: Quantitative High-Throughput drug screen in 47 multiple myeloma cell lines against the NCATS MIPE library collection: JIM3_ECACC cell viability assay (AID 1918963; also: nearly all actives have a fitted effect of over 35% in size). Summed up:
as §1

Assay [4] can be described thus: Quantitative High-Throughput drug screen in 47 multiple myeloma cell lines against the NCATS MIPE library collection: INA6_PLB cell viability assay (AID 1918965; also: nearly all actives have a fitted effect of over 55% in size). Summed up:
(§2)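 Approved and investigational drugs from MIPE 4.0 were added by pin tool to 500 cells per well. After 48 hours at 37C, ATP-based CellTiter-Glo luminescence indicated remaining viability.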

Assay [5] is described as follows: Quantitative High-Throughput drug screen in 47 multiple myeloma cell lines against the NCATS MIPE library collection: JJN3_DSMZ cell viability assay (AID 1918966; also: nearly all actives have a fitted effect of over 50% in size). Summed up: (§3)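 Myeloma cell lines, 500 cells per well, exposed to MIPE 4.0 library compounds for 48 h at 37C, 5% CO2. Viability from ATP by CellTiter-Glo luminescence; normalised to DMSO (100%) and media-only (0%) wells.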

Assay [6] in a line: Quantitative High-Throughput drug screen in 47 multiple myeloma cell lines against the NCATS MIPE library collection: H1112_PLB cell viability assay (AID 1918967; also: nearly all actives have a fitted effect of over 30% in size). Summed up: as §3
Assay [7] can be described thus: Quantitative High-Throughput drug screen in 47 multiple myeloma cell lines against the NCATS MIPE library collection: Karpas25_ECACC cell viability assay (AID 1918968; also: nearly all actives have a fitted effect of over 35% in size). Summed up:
as §3

Assay [8] is described as follows: Quantitative High-Throughput drug screen in 47 multiple myeloma cell lines against the NCATS MIPE library collection: KMS12PE_JCRB cell viability assay (AID 1918972). Also: nearly all actives have a fitted effect of over 30% in size. As to viability: series mostly up to about 46 µM. Summed up:
as §2

The nature of assay [9]: Quantitative High-Throughput drug screen in 47 multiple myeloma cell lines against the NCATS MIPE library collection: MM1S_ATCC cell viability assay (AID 1918980). Also: nearly all actives have a fitted effect of over 45% in size. Summed up: (§4)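 MIPE 4.0 approved/investigational drugs; 500 cells/well; 48 h 37 °C humidified 5% CO2; CTG luminescence readout; DMSO = 100%, media = 0% viability.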
A short description of assay [10]: Quantitative High-Throughput drug screen in 47 multiple myeloma cell lines against the NCATS MIPE library collection: LP1_DSMZ cell viability assay (AID 1918982). Also: nearly all actives have a fitted effect of over 35% in size. Summed up: as §4
Assay [11] in a line: Quantitative High-Throughput drug screen in 47 multiple myeloma cell lines against the NCATS MIPE library collection: KHM11_PLB cell viability assay (AID 1918962). Also: nearly all actives have a fitted effect of over 35% in size. Summed up:
as §1

Assay [12] is described as follows: Quantitative High-Throughput drug screen in 47 multiple myeloma cell lines against the NCATS MIPE library collection: KMS27_JCRB cell viability assay (AID 1918970). Also: nearly all actives have a fitted effect of over 30% in size. Summed up: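 Viability inhibition screen, 48 h compound exposure, luminescent ATP read-out.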
Assay [13] can be described thus: Quantitative High-Throughput drug screen in 47 multiple myeloma cell lines against the NCATS MIPE library collection: KMS20_JCRB cell viability assay (AID 1918973). Also: nearly all actives have a fitted effect of over 45% in size. Summed up:
as §3

The nature of assay [14]: Quantitative High-Throughput drug screen in 47 multiple myeloma cell lines against the NCATS MIPE library collection: KMS26_JCRB cell viability assay (AID 1918975). Also: nearly all actives have a fitted effect of over 45% in size. Summed up: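 Luminescent ATP measurement with CellTiter-Glo gives viability, scaled between DMSO-only wells (100%) and media-only wells (0%). Cells, 500 per well, faced library compounds for 48 hours at 37C.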

Assay [15] can be described thus: Quantitative High-Throughput drug screen in 47 multiple myeloma cell lines against the NCATS MIPE library collection: OCIMY1_PLB cell viability assay (AID 1918979). Also: nearly all actives have a fitted effect of over 35% in size. As to viability: series mostly up to about 46 µM. Summed up:
as §4

Assay [16] can be described thus: Quantitative High-Throughput drug screen in 47 multiple myeloma cell lines against the NCATS MIPE library collection: MM1R_ATCC cell viability assay (AID 1918981). Also: nearly all actives have a fitted effect of over 35% in size. Summed up: as §4
Assay [17] in a line: Quantitative High-Throughput drug screen in 47 multiple myeloma cell lines against the NCATS MIPE library collection: MMM1_PLB cell viability assay (AID 1918976). Also: nearly all actives have a fitted effect of over 35% in size. Conditions: MMM1 myeloma cells viability, CellTiter-Glo, 48 h. Summed up:
as §4

Assay [18] in a line: Quantitative High-Throughput drug screen in 47 multiple myeloma cell lines against the NCATS MIPE library collection: MOLP8_DSMZ cell viability assay (AID 1918977). Also: nearly all actives have a fitted effect of over 45% in size. Summed up:
as §4

The nature of assay [19]: Quantitative High-Throughput drug screen in 47 multiple myeloma cell lines against the NCATS MIPE library collection: KMS21BM_JCRB cell viability assay (AID 1918974). Summed up: as §3
Potency is read from the fitted curve at half-maximal effect.

For `NCC1(CC(=O)O)CCCCC1`, the Potency result in [1], in assay [2], in assay [3], in [4], in assay [5] and in [6] was “inactive” throughout. Moreover, the Potency result in assay [7], in assay [8], in assay [9] and in assay [10] was “inactive” each time.
Consider `CNC(=O)c1ccc(N2C(=S)N(c3ccc(C#N)c(C(F)(F)F)c3)C(=O)C23CCC3)cc1F`, for which the Potency was 18.7 µM (active) in assay [1]; 16.6 µM (active) in assay [2]; 33.2 µM (active) in assay [11]; 23.5 µM (active) in assay [3]; 16.6 µM (active) in assay [4]; 3.72 µM (active) in assay [6]. For the same molecule, the Potency in [7] was 2.96 µM (active); in assay [13], 8.33 µM (active); in [14] it was 18.7 µM (active); in assay [9] it was 1.05 µM (active); in assay [16] it was 13.2 µM (active). Besides, the Potency result in assay [12] and in assay [15] was “inactive” in each case.
`COc1ccc2c(c1OC)CN1CCc3cc4c(cc3C1C2)OCO4` (configuration not stated): the Potency in assay [3] is 16.6 µM (active); in assay [4] it was 18.7 µM (active); in [5], 16.6 µM (active); in [7], 18.7 µM (active); in assay [12], 20.9 µM (active); in [17], 26.4 µM (active). Besides, the Potency entry in [6] and in assay [15] was “inactive” each time.
Turning to `COc1ccc(C(CN(C)C)C2(O)CCCCC2)cc1` (configuration not stated), the Potency result in [1], in assay [3], in [7], in assay [12], in assay [14] and in assay [18] was “inactive” throughout. Moreover, the Potency entry in assay [15], in assay [16] and in assay [10] was “inactive” in each case.
As for `Cn1cc(C2=C(c3cn(C4CCN(Cc5ccccn5)CC4)c4ccccc34)C(=O)NC2=O)c2ccccc21`, the Potency was 5.9 µM (active) in [1]; 4.18 µM (active) in assay [2]; 8.33 µM (active) in [3]; 4.69 µM (active) in assay [4]; 14.8 µM (active) in [5]; 10.5 µM (active) in assay [6]. Moreover, the Potency was 8.33 µM (active) in [7]; 18.7 µM (active) in [12]; 2.35 µM (active) in [8]; 0.166 µM (active) in assay [19]; 16.6 µM (active) in assay [14]; 7.43 µM (active) in [9]. Besides, the Potency in [16] was 13.2 µM (active); in assay [10] it was 10.5 µM (active). For the same molecule, the Potency entry in assay [18] and in assay [15] was “inactive” in each case.
As for `CN1CCN(C(=O)O[C@H]2c3nccnc3C(=O)N2c2ccc(Cl)cn2)CC1`, the Potency entry in [1], in [2], in assay [11], in assay [3], in assay [4] and in assay [6] was “inactive” in each case. In addition, the Potency entry in [7], in assay [12], in [8], in assay [14], in assay [15] and in [9] was “inactive” in each case. Further, the Potency entry in [16] and in assay [10] was “inactive” each time.
Take `CN(C)CCN(C)CCc1ccc(Cl)c(Cl)c1`: the Potency result in assay [1], in [2], in [3], in assay [4], in assay [5] and in [6] was “inactive” each time. Besides, the Potency entry in assay [12], in assay [13], in assay [14] and in assay [16] was “inactive” each time. Also, the Potency in assay [8] is 23.5 µM (active).
For the molecule `Fc1ccc(C(OCCN2CCN(CCCc3ccccc3)CC2)c2ccc(F)cc2)cc1`, the Potency result in assay [1] and in assay [2] was “inactive” throughout. Also, the Potency in assay [11] was 13.2 µM (active); in assay [3], 13.2 µM (active); in [4], 13.2 µM (active); in [5], 23.5 µM (active); in assay [6] it was 13.2 µM (active); in assay [7], 8.33 µM (active). For the same molecule, the Potency was 9.35 µM (active) in assay [13]; 16.6 µM (active) in assay [14]; 14.8 µM (active) in [17]; 26.4 µM (active) in assay [15]; 18.7 µM (active) in assay [9]; 16.6 µM (active) in assay [16]. For the same molecule, in [10], the Potency was 18.7 µM (active).
Take `C[C@@H]1[C@@H](C(=O)C[C@H]2O[C@@H]3O[C@]4(C)CC[C@@H]5[C@H](C)CC[C@@H]([C@H]2C)[C@@]35OO4)O[C@@H]2O[C@]3(C)CC[C@H]4[C@H](C)CC[C@@H]1[C@@]24OO3`: the Potency in assay [1] is 0.0418 µM (active); in [2], 0.0469 µM (active); in assay [11], 0.332 µM (active); in assay [3] it was 0.187 µM (active); in assay [4], 0.264 µM (active); in assay [5], 0.296 µM (active). For the same molecule, the Potency in assay [6] was 0.469 µM (active); in assay [7], 0.0526 µM (active); in [12], 0.166 µM (active); in assay [8], 0.0833 µM (active); in assay [13], 0.469 µM (active); in [14], 0.59 µM (active). The Potency is 0.418 µM (active) in [17], 0.526 µM (active) in assay [18], 16.6 µM (active) in assay [9] and 3.72 µM (active) in assay [16].
